Measured values from article PMC7862700, “An all-to-all approach to the identification of sequence-specific readers for epigenetic DNA modifications on cytosine”.

Legend:
Experiment in all cases: DAPPL (digital affinity profiling via proximity ligation, sequencing); 10 mM Tris-HCl pH 7.5, 50 mM NaCl, 1 mM DTT, 4% glycerol, room temperature, 30 min; GST-TFs on glutathione beads, 16-mer random dsDNA library, 0.1% formaldehyde crosslink after washing; high values mean tight binding
Settings in all cases: protein: recombinant; tags: N-terminal GST; dsDNA, one strand shown
[1] = target: T1, ERF (Homo sapiens, UniProt P50548 1-548)
T1 sequence: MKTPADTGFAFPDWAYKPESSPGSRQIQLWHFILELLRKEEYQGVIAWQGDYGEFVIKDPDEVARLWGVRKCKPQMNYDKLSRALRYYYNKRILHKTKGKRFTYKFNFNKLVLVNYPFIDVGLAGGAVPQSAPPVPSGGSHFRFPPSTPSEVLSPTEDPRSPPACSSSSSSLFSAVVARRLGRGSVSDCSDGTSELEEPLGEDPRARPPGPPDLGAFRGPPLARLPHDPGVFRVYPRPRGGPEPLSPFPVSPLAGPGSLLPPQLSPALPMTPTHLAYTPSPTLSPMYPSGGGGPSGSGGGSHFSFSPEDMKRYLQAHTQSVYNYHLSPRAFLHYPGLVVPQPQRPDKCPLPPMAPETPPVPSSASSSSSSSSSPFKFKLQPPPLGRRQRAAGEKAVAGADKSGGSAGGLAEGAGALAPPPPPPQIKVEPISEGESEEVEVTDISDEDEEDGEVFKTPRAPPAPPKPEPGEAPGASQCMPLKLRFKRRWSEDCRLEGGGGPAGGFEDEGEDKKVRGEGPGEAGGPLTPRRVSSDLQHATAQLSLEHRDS
Method in brief: (§1)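 Binding signal is each hexamer's read frequency for a factor divided by its frequency in the tag-only sample. The factors were GST-fused human transcription factors from yeast, captured on glutathione beads, DNA-barcoded and pooled with that sample. Pools were incubated with 200 nmole of a random double-stranded 16-mer DNA library in Tris/NaCl/DTT/glycerol buffer at room temperature for 30 min, then washed, crosslinked with 0.1% formaldehyde, proximity-ligated with BsaI/T4 ligase (1 h, 37 °C), PCR-amplified and sequenced on an Illumina NextSeq500.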

[2] = target: T2, ETV3L (Homo sapiens, UniProt Q6ZN32 1-361)
T2 sequence: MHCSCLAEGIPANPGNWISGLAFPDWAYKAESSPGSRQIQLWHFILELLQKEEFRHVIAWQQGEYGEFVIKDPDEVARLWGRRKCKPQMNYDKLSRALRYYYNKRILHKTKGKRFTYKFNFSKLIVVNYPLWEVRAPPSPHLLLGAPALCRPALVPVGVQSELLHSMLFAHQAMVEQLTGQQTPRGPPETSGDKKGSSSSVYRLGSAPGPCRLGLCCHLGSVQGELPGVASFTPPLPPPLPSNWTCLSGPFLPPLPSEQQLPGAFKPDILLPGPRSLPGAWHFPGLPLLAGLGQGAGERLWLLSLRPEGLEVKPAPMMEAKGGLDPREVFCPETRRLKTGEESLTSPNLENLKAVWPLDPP
Method in brief: as §1

[3] = target: T3, ETS2 (Homo sapiens, UniProt P15036 1-469)
T3 sequence: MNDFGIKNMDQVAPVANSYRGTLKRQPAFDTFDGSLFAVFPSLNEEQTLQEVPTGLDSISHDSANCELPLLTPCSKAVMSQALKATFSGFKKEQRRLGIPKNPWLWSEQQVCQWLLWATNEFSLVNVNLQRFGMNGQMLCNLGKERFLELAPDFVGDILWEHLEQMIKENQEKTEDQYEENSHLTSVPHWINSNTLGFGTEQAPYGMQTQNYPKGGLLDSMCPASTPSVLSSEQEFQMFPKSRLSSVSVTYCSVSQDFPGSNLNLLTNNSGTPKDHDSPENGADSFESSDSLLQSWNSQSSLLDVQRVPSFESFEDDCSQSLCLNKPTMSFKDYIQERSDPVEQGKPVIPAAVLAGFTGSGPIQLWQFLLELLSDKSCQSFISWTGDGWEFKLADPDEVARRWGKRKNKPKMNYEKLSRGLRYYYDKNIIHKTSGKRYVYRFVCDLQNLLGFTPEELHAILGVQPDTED
Method in brief: as §1

[4] = target: T4, SPDEF (Homo sapiens, UniProt O95238 1-335)
T4 sequence: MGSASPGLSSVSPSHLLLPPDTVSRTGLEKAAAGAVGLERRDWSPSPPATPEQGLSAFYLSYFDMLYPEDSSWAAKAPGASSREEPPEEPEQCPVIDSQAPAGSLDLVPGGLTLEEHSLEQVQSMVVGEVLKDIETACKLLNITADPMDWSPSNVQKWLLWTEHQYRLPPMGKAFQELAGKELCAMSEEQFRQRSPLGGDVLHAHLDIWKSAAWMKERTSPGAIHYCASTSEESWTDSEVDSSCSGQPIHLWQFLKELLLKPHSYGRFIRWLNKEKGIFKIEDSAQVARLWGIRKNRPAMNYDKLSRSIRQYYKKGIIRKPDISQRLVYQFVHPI
Method in brief: as §1

[5] = target: T5, ETV7 (Homo sapiens, UniProt Q9Y603 1-341)
T5 sequence: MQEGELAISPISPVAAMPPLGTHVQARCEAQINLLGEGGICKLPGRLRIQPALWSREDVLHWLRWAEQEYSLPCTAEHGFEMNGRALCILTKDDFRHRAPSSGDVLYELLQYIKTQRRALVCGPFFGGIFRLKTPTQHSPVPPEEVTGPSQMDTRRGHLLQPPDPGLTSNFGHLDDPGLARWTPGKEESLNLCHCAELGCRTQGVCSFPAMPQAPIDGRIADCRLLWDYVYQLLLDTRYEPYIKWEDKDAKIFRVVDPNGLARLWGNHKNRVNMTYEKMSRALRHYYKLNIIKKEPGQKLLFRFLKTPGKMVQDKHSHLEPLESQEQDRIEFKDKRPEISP
Method in brief: as §1

[6] = target: T6, ELF5 (Homo sapiens, UniProt Q9UKW6-2 1-255)
T6 sequence: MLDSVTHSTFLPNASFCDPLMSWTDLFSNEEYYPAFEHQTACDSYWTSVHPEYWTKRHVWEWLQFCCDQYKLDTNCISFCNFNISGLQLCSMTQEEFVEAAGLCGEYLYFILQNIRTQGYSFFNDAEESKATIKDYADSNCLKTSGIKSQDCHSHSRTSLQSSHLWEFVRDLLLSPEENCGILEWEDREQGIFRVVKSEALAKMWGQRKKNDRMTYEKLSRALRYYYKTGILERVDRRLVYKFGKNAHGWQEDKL
Method in brief: as §1

[7] = target: T7, ETV3 (Homo sapiens, UniProt P41162-2 1-143)
T7 sequence: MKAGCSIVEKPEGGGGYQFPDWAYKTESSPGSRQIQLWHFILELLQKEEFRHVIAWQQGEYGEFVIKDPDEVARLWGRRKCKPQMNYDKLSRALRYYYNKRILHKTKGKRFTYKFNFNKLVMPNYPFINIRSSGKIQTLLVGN
Method in brief: as §1

[8] = target: ETV6 (Homo sapiens, UniProt P41212 1-452)
Method in brief: as §1

Sequence of ETV6 (P41212 whole entry): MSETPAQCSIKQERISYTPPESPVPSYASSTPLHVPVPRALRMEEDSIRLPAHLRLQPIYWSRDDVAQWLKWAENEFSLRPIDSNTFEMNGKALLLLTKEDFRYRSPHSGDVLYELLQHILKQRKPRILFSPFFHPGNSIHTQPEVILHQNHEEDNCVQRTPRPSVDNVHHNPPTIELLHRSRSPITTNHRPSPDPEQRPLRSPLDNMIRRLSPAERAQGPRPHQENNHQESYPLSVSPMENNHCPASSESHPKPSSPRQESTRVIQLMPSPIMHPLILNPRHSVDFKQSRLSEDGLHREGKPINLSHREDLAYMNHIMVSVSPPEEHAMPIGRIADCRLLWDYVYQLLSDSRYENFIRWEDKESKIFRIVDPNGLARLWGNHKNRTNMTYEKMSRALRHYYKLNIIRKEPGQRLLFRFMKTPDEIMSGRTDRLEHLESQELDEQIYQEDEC

| Sequence | binding signal [1] | binding signal [2] | binding signal [3] | binding signal [4] | binding signal [5] | binding signal [6] | binding signal [7] | binding signal [8] |
| --- | --- | --- | --- | --- | --- | --- | --- | --- |
| ACCCTC | 1.19 fold enrichment (6-mer frequency, TF over GST control) | 1.08 fold enrichment (6-mer frequency, TF over GST control) | 1.19 fold enrichment (6-mer frequency, TF over GST control) | 1.11 fold enrichment (6-mer frequency, TF over GST control) | 1.13 fold enrichment (6-mer frequency, TF over GST control) | 1.06 fold enrichment (6-mer frequency, TF over GST control) | 1.16 fold enrichment (6-mer frequency, TF over GST control) | 1.12 fold enrichment (6-mer frequency, TF over GST control) |
| AGATGC | 1.23 fold enrichment (6-mer frequency, TF over GST control) | 1.09 fold enrichment (6-mer frequency, TF over GST control) | 1.09 fold enrichment (6-mer frequency, TF over GST control) | 1.03 fold enrichment (6-mer frequency, TF over GST control) | 1.03 fold enrichment (6-mer frequency, TF over GST control) | 1.12 fold enrichment (6-mer frequency, TF over GST control) | 1.06 fold enrichment (6-mer frequency, TF over GST control) | 1.04 fold enrichment (6-mer frequency, TF over GST control) |
| AAAAGA | 1.24 fold enrichment (6-mer frequency, TF over GST control) | 1.1 fold enrichment (6-mer frequency, TF over GST control) | 1.22 fold enrichment (6-mer frequency, TF over GST control) | 1.1 fold enrichment (6-mer frequency, TF over GST control) | 1.1 fold enrichment (6-mer frequency, TF over GST control) | 1.13 fold enrichment (6-mer frequency, TF over GST control) | 1.07 fold enrichment (6-mer frequency, TF over GST control) | 1.21 fold enrichment (6-mer frequency, TF over GST control) |
| CCCCTT | 1.53 fold enrichment (6-mer frequency, TF over GST control) | 1.47 fold enrichment (6-mer frequency, TF over GST control) | 1.51 fold enrichment (6-mer frequency, TF over GST control) | 1.5 fold enrichment (6-mer frequency, TF over GST control) | 1.56 fold enrichment (6-mer frequency, TF over GST control) | 1.64 fold enrichment (6-mer frequency, TF over GST control) | 1.51 fold enrichment (6-mer frequency, TF over GST control) | 1.51 fold enrichment (6-mer frequency, TF over GST control) |
| TCTCAT | 1.26 fold enrichment (6-mer frequency, TF over GST control) | 1.32 fold enrichment (6-mer frequency, TF over GST control) | 1.26 fold enrichment (6-mer frequency, TF over GST control) | 1.33 fold enrichment (6-mer frequency, TF over GST control) | 1.11 fold enrichment (6-mer frequency, TF over GST control) | 1.24 fold enrichment (6-mer frequency, TF over GST control) | 1.37 fold enrichment (6-mer frequency, TF over GST control) | 1.14 fold enrichment (6-mer frequency, TF over GST control) |
| TGCCAC | 1.14 fold enrichment (6-mer frequency, TF over GST control) | 1.28 fold enrichment (6-mer frequency, TF over GST control) | 1.23 fold enrichment (6-mer frequency, TF over GST control) | 1.15 fold enrichment (6-mer frequency, TF over GST control) | 1.21 fold enrichment (6-mer frequency, TF over GST control) | 1.16 fold enrichment (6-mer frequency, TF over GST control) | 1.18 fold enrichment (6-mer frequency, TF over GST control) | 1.24 fold enrichment (6-mer frequency, TF over GST control) |
| GTCCCT | 1.22 fold enrichment (6-mer frequency, TF over GST control) | 1.16 fold enrichment (6-mer frequency, TF over GST control) | 1.31 fold enrichment (6-mer frequency, TF over GST control) | 1.37 fold enrichment (6-mer frequency, TF over GST control) | 1.22 fold enrichment (6-mer frequency, TF over GST control) | 1.23 fold enrichment (6-mer frequency, TF over GST control) | 1.26 fold enrichment (6-mer frequency, TF over GST control) | 1.21 fold enrichment (6-mer frequency, TF over GST control) |
| CCTTCA | 1.42 fold enrichment (6-mer frequency, TF over GST control) | 1.21 fold enrichment (6-mer frequency, TF over GST control) | 1.38 fold enrichment (6-mer frequency, TF over GST control) | 1.48 fold enrichment (6-mer frequency, TF over GST control) | 1.26 fold enrichment (6-mer frequency, TF over GST control) | 1.56 fold enrichment (6-mer frequency, TF over GST control) | 1.46 fold enrichment (6-mer frequency, TF over GST control) | 1.5 fold enrichment (6-mer frequency, TF over GST control) |
| ACCTTC | 1.92 fold enrichment (6-mer frequency, TF over GST control) | 1.75 fold enrichment (6-mer frequency, TF over GST control) | 1.89 fold enrichment (6-mer frequency, TF over GST control) | 2.02 fold enrichment (6-mer frequency, TF over GST control) | 1.79 fold enrichment (6-mer frequency, TF over GST control) | 2.19 fold enrichment (6-mer frequency, TF over GST control) | 1.8 fold enrichment (6-mer frequency, TF over GST control) | 1.96 fold enrichment (6-mer frequency, TF over GST control) |
